An excerpt weighted towards active compounds, which were near 10% of everything screened.
HPGD inh = qHTS Assay for Inhibitors of HPGD (15-Hydroxyprostaglandin Dehydrogenase). purified HPGD, NADH fluorescence kinetic, PGE2 substrate. Potency, µM, for inactives: at the top dose activity change, negative = inhibition, hits mostly inhibitors. 4.3% of 150,000 active; further: potency means the concentration at half of the fitted maximal effect
Target sequence (P15428 whole entry, looked up): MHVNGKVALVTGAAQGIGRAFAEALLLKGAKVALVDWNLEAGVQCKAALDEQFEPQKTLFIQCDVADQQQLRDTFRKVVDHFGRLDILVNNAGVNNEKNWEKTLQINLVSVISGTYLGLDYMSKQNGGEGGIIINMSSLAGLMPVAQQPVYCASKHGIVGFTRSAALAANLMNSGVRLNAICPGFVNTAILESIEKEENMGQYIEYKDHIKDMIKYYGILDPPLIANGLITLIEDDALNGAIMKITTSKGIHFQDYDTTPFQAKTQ
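NADH formation kinetics: reaction with 30 uM PGE2 and 1 mM NAD+ (final), 20 nM enzyme, Tris-HCl pH 8 with Tween 20, after 15 min compound preincubation at room temperature. Fluorescence change, last versus first of five reads.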
PNC inhibitor = High Content Assay for Compounds that inhibit the Assembly of the Perinucleolar Compartment; AID 2417, 2010; 3.1% of 140,000 active; activity change (PNC), negative = inhibition, % at 10 µM; PC3M PTB-GFP, PNC prevalence imaging, 16 h; hits give low values;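 active means readout at or below -70, meaning at least 70% loss of cells showing the perinucleolar compartment, a nuclear body marking cancer cells; inconclusive means readout between -30 and a set limit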;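 further: plate controls were DMSO wells for no effect and camptothecin positive control wells for full effect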
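PC3M cells stably expressing PTB-GFP, 750–1000 cells/well, treated 16 h at 37 °C with compound (23 nl of library stock), in duplicate. After paraformaldehyde fixation and Hoechst stain, imaged at 20x; PNC prevalence scored by image analysis.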
LMNA splice mod = qHTS Assay for Modulators of Lamin A Splicing; AID 1487, 2009; HeLa LMNA splicing GFP/RFP minigene ratio, 48 h; 0.01% of 200,000 active; Potency, µM (titrated, usually from 46.1 µM), for the others: at the top dose ratio change, negative = inhibition, usual class: inhibitors; active means well fitted inhibition curve with a large enough effect in the signal ratio, with a control signal flat, not every such curve was filed as active; inconclusive means small, poorly fitted or top-dose-only effect, or effect the other way, or a change in a side signal; the % refers to the signal ratio; further: potency means the concentration at half of the fitted maximal effect
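S3 HeLa stable clones carrying a lamin A-EGFP splicing minigene plus DsRed2 were seeded at 600 cells/well in Opti-MEM with 2% FBS, pin-dosed and incubated 48 h at 37°C. Acumen cytometry (488 nm) gave the GFP/RFP total-intensity ratio.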
ALDH1A1 inh = qHTS Assay for Inhibitors of Aldehyde Dehydrogenase 1 (ALDH1A1). 7.3% of 220,000 active. Potency, µM (top dose mostly 75.3 µM), for inactives: at the top dose activity, negative = inhibition, hits mostly inhibitors. Aldehyde dehydrogenase 1A1 (Homo sapiens), P00352. Purified ALDH1A1, NADH fluorescence, propionaldehyde substrate;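 further: potency means the concentration at half of the fitted maximal effect; plate controls were no enzyme wells and a reference inhibitor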
Target sequence (P00352 whole entry, looked up): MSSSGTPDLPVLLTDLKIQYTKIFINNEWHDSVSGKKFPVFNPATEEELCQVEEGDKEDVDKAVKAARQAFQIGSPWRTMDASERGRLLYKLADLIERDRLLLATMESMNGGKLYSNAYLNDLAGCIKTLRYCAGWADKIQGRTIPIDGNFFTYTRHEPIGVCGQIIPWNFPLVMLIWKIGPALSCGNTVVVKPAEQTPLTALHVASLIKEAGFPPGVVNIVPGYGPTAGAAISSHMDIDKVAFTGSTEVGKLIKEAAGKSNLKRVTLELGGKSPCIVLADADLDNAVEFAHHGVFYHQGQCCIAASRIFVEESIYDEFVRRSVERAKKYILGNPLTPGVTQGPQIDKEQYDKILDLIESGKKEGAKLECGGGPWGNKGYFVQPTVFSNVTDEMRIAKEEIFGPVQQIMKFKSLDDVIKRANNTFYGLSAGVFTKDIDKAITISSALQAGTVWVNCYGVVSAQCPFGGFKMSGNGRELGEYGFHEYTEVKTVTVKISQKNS
12-hLO inh = qHTS Assay for Inhibitors of 12-hLO (12-human lipoxygenase) | 0.12% of 150,000 active | AID 1452, 2008 | purified 12-hLO, xylenol orange hydroperoxide absorbance | Potency, µM (doses to about 57.1 µM), for the others: at the top dose activity change, negative = inhibition, actives largely listed as inhibitors | Polyunsaturated fatty acid lipoxygenase ALOX12 (Homo sapiens), P18054; active means well fitted inhibition curve with a large enough effect; inconclusive means small, poorly fitted or top-dose-only effect; further: potency means the concentration at half of the fitted maximal effect; nearly all actives have a fitted effect of over 55% in size
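Purified human 12hLO (150 nM final) was preincubated with compounds for 15 min at room temperature in 25 mM Hepes pH 7.0, 0.01% Triton X-100, then reacted with 40 uM arachidonic acid for 30 min. Hydroperoxide was detected with ferrous iron/xylenol orange.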
The depositor's hits bear a star; u = inconclusive; x = not tested or not shown; [ ] = another dose, or the depositor's remark. Unless noted, the call rests on the fitted dose curve; in most records, active means well fitted inhibition curve with a large enough effect (not every such curve was filed as active); inconclusive means small, poorly fitted or top-dose-only effect, or another doubt; inactive means no such curve, though single readings can be large or run the other way. Unless noted, on the % scale 0 is the no-effect control and ±100 the full control effect.

SMILES	HPGD inh	PNC inhibitor	LMNA splice mod	ALDH1A1 inh	12-hLO inh
CN(C)CCCN(C(=O)c1ccc2c(c1)CCCC2)c1nc2ccc(Cl)cc2s1	-17.4%	27.7	u	14.1µM*	-0.8%
Nc1nc2c(nc(Br)n2[C@@H]2O[C@H]3COP(=O)(O)O[C@@H]3[C@H]2O)c(=O)[nH]1	x	x	x	x	-2.7%
Cc1ccnc(NC(c2ccsc2)c2ccc3ccc(C)nc3c2O)c1 (configuration not stated)	x	x	u	25.1µM*	x
Cn1cc(C(=O)NC2CCCCC2)c(=O)c2cc(S(=O)(=O)N3CCCC3)ccc21	-10.6%	-23.4	-1.5%	u	-2.8%
CN(Cc1cccs1)C(=O)/C=C/c1ccccc1[N+](=O)[O-]	x	x	10.7%[46 µM]	3.16µM*	x
CCCCCCCCCCCCCc1ccco1	-7.5%	x	-3.8%	-2.9%	2.3%
COc1ccc(OCc2nnc(SCC(=O)N3CCOCC3)o2)cc1	x	x	6.1%[46 µM]	-4.9%	x
O=c1[nH]c2ccc(N=Cc3c(O)ccc4cc(Br)ccc34)cc2[nH]1	-24.0%	78.7	0.6%	1µM*	-4.5%
O=[N+]([O-])c1cccc(C(=Nc2ccccc2)NO)c1	-12.8%	16.2	-11.5%	-13.9%	-2.0%
Cc1cc(C(=O)NCc2ccccc2F)cs1	15.8µM*	u	-6.2%	0.6%	3.3%
CCOC(=O)c1cc(-c2cccnc2)nn1-c1ccccc1	x	x	u	-7.6%	x
O=C(Nc1ccc2c(c1)OCO2)N1CCN(c2ccc(F)cc2)CC1	x	x	14.4%[46 µM]	0.7%	x
CN1CCN(c2ncc3nc(-c4ccc(Cl)cc4)c(=O)n(C)c3n2)CC1	x	x	3.6%	u	x
Clc1ccc(Cn2cc(/C=N/n3cnnc3)c3ccccc32)c(Cl)c1	-9.1%	-13.2	-1.7%	0.6%	-1.5%
NC(=O)c1cc[n+](CC(=O)c2ccc(NC(=O)c3ccccc3)cc2)cc1	x	x	5.4%[46 µM]	4.47µM*	x
CCN1C(=O)/C(=C/c2cnn(CC)c2C)SC1=S	-15.3%	10.3	-1.2%	2µM*	1.3%
COc1ccc(C)cc1NCc1nnc2n1CCCCC2	x	x	7.2%[46 µM]	x	x
CCCCN1CCC(n2c(=O)[nH]c3ccccc32)CC1	5.1%	x	u	21.3%	-6.7%
O=C(Nc1cccc(Oc2ccc3c(c2)C(=O)NC3=O)c1)c1ccco1	20µM*	-91.9*	1.0%	4.7%	-0.9%
CCOc1ccc(-c2nnc(SCC(=O)NC3CCCC3)nc2-c2ccc(OCC)c(OC)c2)cc1OC	x	x	6.9%[46 µM]	x	x
O=C(Nc1ccc(F)cc1F)c1cc2ccc3cccnc3c2[nH]1	x	x	-9.3%[46 µM]	x	x
CCOc1ccc(C(C)=O)cc1CSc1nnc(-c2ccoc2C)n1N	14.1µM*	u	-2.6%	22.4µM*	-5.6%
CS(=O)(=O)N(Cc1ccco1)CC(O)Cn1cc(C=O)c2ccccc21 (configuration not stated)	-24.8%	-88.2*	-6.7%	1.26µM*	12.6%
COC(=O)CN1C(=O)C(O)(CC(=O)c2ccccc2)c2ccccc21 (configuration not stated)	-4.6%	u	-4.9%	4.47µM*	2.3%
NNC(=O)c1ccc(Cn2cc(Cl)cn2)cc1	-4.5%	21.9	4.8%	11.2µM*	-0.1%
SMILES	HPGD inh	PNC inhibitor	LMNA splice mod	ALDH1A1 inh	12-hLO inh
CC(C)(C)c1ccc(S(=O)(=O)Nc2cccc(C3OCCCO3)c2)cc1	-5.3%	3.3	u	25.1µM*	-3.5%
COc1ccc(CC(=O)NCc2nnc(SCc3ccc(C)cc3)n2C)cc1	-11.7%	-92.3*	3.1%	-3.9%	-0.5%
O=C1C2C3C=CC(CNS(=O)(=O)c4ccccc4[N+](=O)[O-])(O3)C2C(=O)N1c1ccccc1 (configuration not stated)	x	x	u	0.891µM*	x
CCOC(=O)c1sc(=S)n(-c2ccccc2)c1N(C(C)=O)C(C)=O	x	x	x	5.5%	x
CN(C(=O)CSc1nc2c(c(=O)[nH]1)CCC2)c1ccccc1	x	x	u	-11.8%	x
O=C1S/C(=C\c2ccccn2)C(=O)N1Cc1ccccc1F	4.0%	-22.6	5.0%	u	4.2%
O=C(CN1CCNCC1)Nc1ccccc1Cl	-1.8%	-27.1	1.2%	-5.3%	-3.0%
COCCNC(=O)CS(=O)(=O)Cc1nc(-c2ccc(C)cc2)oc1C	-19.4%	u	2.8%	-3.1%	5.8%
COC(=O)c1oc2c(c1C)C(=O)CC(C)(C)C2	x	x	-5.4%[46 µM]	u	x
N#Cc1ccc(CN2CCCC3(CCNCC3)C2)cc1	-1.6%	x	x	-5.4%	4.6%
COC(=O)C1=C(C(=O)OC)[C@@H]2Nc3ccccc3[C@@]23C[C@@H](C(=O)OC)N(S(=O)(=O)c2ccc4c(c2)OCCN4C)C3=N1	-2.3%	x	-6.8%[9.22 µM]	3.1%[13.5 µM]	3.0%[11.4 µM]
CCN(CC)S(=O)(=O)c1ccc(/C=C/C(=O)Nc2ccc(Br)cc2F)cc1	-9.9%	-15.9	u	u	-2.4%
CCOc1ccc(C(C(=O)NC2CCCC2)N(CCCO)C(=O)c2ccc(-c3ccccc3)[nH]2)cc1 (configuration not stated)	x	x	0.9%[9.22 µM]	u	x
Cc1cccc(CSc2nc3c(c(-c4cccs4)c2C#N)CN(C)CC3)c1	-5.1%	-25.3	u	u	-3.5%
Cc1ccc(/C=C/C(=O)NCc2cccs2)c(C)c1	x	x	x	-5.0%	x
Cc1cc(C)nc(SCCc2ccncc2)n1	-21.4%	u	12.6%	25.1µM*	-13.3%
Cc1ccc2ccc(C(Nc3ccccn3)c3ccccc3)c(O)c2n1 (configuration not stated)	-13.0%	-81.6*	u	-13.8%	-21.1%
O=C(Nc1ccccc1)N1CCCC(CNS(=O)(=O)Cc2ccccc2)C1 (configuration not stated)	x	x	-1.4%[46 µM]	7.6%	x
O=C(CSc1nnnn1-c1ccccc1)Nc1ccc(Cl)cn1	-2.8%	u	4.2%	2.24µM*	-6.1%
C/C(=N\S(=O)(=O)c1ccc(C)cc1)N1CCN(S(=O)(=O)c2ccccc2)C1	-10.2%	1.1	u	3.98µM*	-11.2%
Cc1cc(C(F)(F)F)nn1CC(=O)NNC(=S)Nc1cccc(Cl)c1	-4.7%	-23.6	-9.1%	20µM*	-5.3%
Cc1cc(C)nc(NS(=O)(=O)c2ccc(NC(=O)CN3C(=O)c4ccccc4C3=O)cc2)n1	-5.7%	-92.4*	-5.5%	5.9%	9.3%

Screening results deposited in PubChem by National Center for Advancing Translational Sciences (NCATS).
